{
  "source": "PubChem BioAssay (Tox21)",
  "note": "Values joined by “and” are separate entries in the source; they are usually repeats but may differ in a detail not shown here. Equal entries are not always repeated. Inconclusive results are not listed. More than one record can exist for a structure, and the calls need not agree. Active and inactive are the calls of the source. Unless noted, calls follow the shape of the dose curve; as a rule, active = well fitted inhibition curve with a large enough effect in the repeat runs; inconclusive = weak or mixed curves; inactive = no such curve, though single readings can be large or run the other way. % is scaled to controls: 0 for no effect and ±100 for the full control effect; potency is read from the fitted curve at half-maximal effect.",
  "data": [
    {"tested_on": "not listed separately", "test": "qHTS assay to identify small molecule antagonists of the thyroid receptor (TR) signaling pathway (AID 743065); also: nearly all actives have a fitted effect of over 55% in size", "conditions": "GH3.TRE-Luc, T3-stimulated luciferase inhibition, 23.5 h; series mostly up to 70.3 µM; activity, negative = inhibition: at the top concentration", "outline": "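GH3.TRE-Luc rat pituitary cells (two TREs driving luciferase) were dosed with compound, then stimulated with 1 nM T3 (final) for 23.5 h at 37 C. ONE-Glo luminescence was the read-out, with CellTiter-Fluor fluorescence as the cytotoxicity counter-screen.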", "values": [
      {"molecule": "CCCCOC(=O)CCC(=O)OCCCC", "activity, negative = inhibition": "-0.0051% (inactive)"},
      {"molecule": "CCOC(=O)C1OC1(C)c1ccccc1", "note": "(stereo unspecified)", "Potency": "inactive"},
      {"molecule": "O=C1CC[C@@]2(O)[C@H]3Cc4ccc(O)c5c4[C@@]2(CCN3CC2CC2)[C@H]1O5", "activity, negative = inhibition": "15.1% (inactive)"},
      {"molecule": "O=S(=O)(c1ccccc1)c1ccccc1", "activity, negative = inhibition": "7.68% (inactive)"},
      {"molecule": "CCCCNC(=O)OCC#CI", "Potency": "9.64 µM (active) and 4.86 µM (active)"},
      {"molecule": "CCCCCl", "Potency": "inactive"},
      {"molecule": "CC[N+]1(C)CCCC(OC(=O)C(O)(c2ccccc2)c2ccccc2)C1", "note": "(stereo unspecified)", "activity, negative = inhibition": "5.32% (inactive)"},
      {"molecule": "CCCCCCCCP(=O)(O)O", "activity, negative = inhibition": "0.0483% (inactive)"},
      {"molecule": "O=C(O)c1cc(Cl)ccc1Cl", "activity, negative = inhibition": "2.38% (inactive)"},
      {"molecule": "Cc1ccccc1", "Potency": "inactive"},
      {"molecule": "C[C@]12C=CC3=C4CCC(=O)C=C4CC[C@H]3[C@@H]1CC[C@@H]2O", "Potency": "30.4 µM (active)"},
      {"molecule": "Nc1ccccc1C(=O)OCCc1ccccc1", "Potency": "inactive"},
      {"molecule": "O=C(N[C@H]1CN2CCC1CC2)c1ccc2c(c1)OCCO2", "activity, negative = inhibition": "0.767% (inactive)"},
      {"molecule": "CC(C)CCON=O", "Potency": "inactive"},
      {"molecule": "N#CC1(N=NC2(C#N)CCCCC2)CCCCC1", "activity, negative = inhibition": "-4.69% (inactive)"},
      {"molecule": "O=C(N/N=C/c1ccc([N+](=O)[O-])o1)c1cc([N+](=O)[O-])cc([N+](=O)[O-])c1O", "activity, negative = inhibition": "-11.5% (inactive)"},
      {"molecule": "CCCN(CCOc1c(Cl)cc(Cl)cc1Cl)C(=O)n1ccnc1", "Potency": "27.9 µM (active) and 61.1 µM (active)"},
      {"molecule": "CC(Oc1cccc(Cl)c1)C(=O)O", "note": "(stereo unspecified)", "activity, negative = inhibition": "3.4% (inactive)"},
      {"molecule": "CC(Cl)C(=O)O", "note": "(stereo unspecified)", "activity, negative = inhibition": "120% [at 95 µM] (inactive)"},
      {"molecule": "O=[N+]([O-])/C=C/c1ccccc1", "Potency": "12.4 µM (active) and 7.7 µM (active)"},
      {"molecule": "C[N+](C)(C)CCOC(=O)C(O)(c1ccccc1)c1ccccc1", "activity, negative = inhibition": "6.26% (inactive)"},
      {"molecule": "C=CCc1ccc(OC(=O)Cc2ccccc2)c(OC)c1", "activity, negative = inhibition": "11.3% (inactive)"},
      {"molecule": "CCc1cnc(C2=NC(C)(C(C)C)C(=O)N2)c(C(=O)O)c1", "note": "(stereo unspecified)", "Potency": "inactive"},
      {"molecule": "FC(F)OC(F)(F)C(F)Cl", "note": "(stereo unspecified)", "Potency": "inactive"},
      {"molecule": "ClCc1ccccc1Cl", "activity, negative = inhibition": "0% [at 95 µM] (inactive)"},
      {"molecule": "OCCCl", "activity, negative = inhibition": "14.4% (inactive)"},
      {"molecule": "C=CCSSCC=C", "activity, negative = inhibition": "-0.455% (inactive)"},
      {"molecule": "COc1ccccc1N1CCNCC1", "activity, negative = inhibition": "0.538% (inactive)"},
      {"molecule": "O=C(NCNC(=O)NC1C(=O)NC(=O)N1CO)NC1C(=O)NC(=O)N1CO", "note": "(stereo unspecified)", "Potency": "inactive"},
      {"molecule": "Clc1ccc(Cl)c(Cl)c1", "Potency": "inactive"},
      {"molecule": "CC(=O)NNc1ccccc1", "Potency": "4.82 µM (active)"},
      {"molecule": "COc1ccc2c(c1OC)C(=O)O[C@H]2[C@@H]1c2cc3c(cc2CCN1C)OCO3", "activity, negative = inhibition": "-4.15% (inactive)"},
      {"molecule": "CC(C)(C#N)C(C)(C)C#N", "activity, negative = inhibition": "0.999% [at 95 µM] (inactive)"},
      {"molecule": "Cc1ccc(N)c(C)c1", "Potency": "inactive"},
      {"molecule": "CCCC[P+](CC)(CCCC)CCCC", "note": "(tested in a mixture with another compound)", "activity, negative = inhibition": "-2.56% [at 95 µM] (inactive)"},
      {"molecule": "C[N+]1(CCF)[C@@H]2CC[C@H]1CC(OC(=O)C(O)(c1ccccc1)c1ccccc1)C2", "note": "(stereo partly specified)", "activity, negative = inhibition": "12.3% (inactive)"},
      {"molecule": "O=C(O)C(Cl)(Cl)Br", "activity, negative = inhibition": "-2.83% [at 95 µM] (inactive)"},
      {"molecule": "C[Si](Cn1cncn1)(c1ccc(F)cc1)c1ccc(F)cc1", "Potency": "28.2 µM (active) and 54.5 µM (active)"}
    ]},
    {"tested_on": "thyroid hormone receptor (rat, GH3 cells)", "test": "qHTS assay to identify small molecule agonists of the thyroid receptor (TR) signaling pathway (AID 743066; calls by dose curve)", "conditions": "GH3.TRE-Luc cells, TR agonist luciferase, 24 h; series mostly up to 83.9 µM; activation: at the top concentration", "values": [
      {"molecule": "CCCCOC(=O)CCC(=O)OCCCC", "activation": "0.735% (inactive)"},
      {"molecule": "CCOC(=O)C1OC1(C)c1ccccc1", "note": "(stereo unspecified)", "activation": "0.157% (inactive)"},
      {"molecule": "O=C1CC[C@@]2(O)[C@H]3Cc4ccc(O)c5c4[C@@]2(CCN3CC2CC2)[C@H]1O5", "activation": "0.238% (inactive)"},
      {"molecule": "O=S(=O)(c1ccccc1)c1ccccc1", "activation": "1.62% (inactive)"},
      {"molecule": "CCCCNC(=O)OCC#CI", "activation": "-10.3% (inactive)"},
      {"molecule": "CCCCCl", "Potency": "inactive"},
      {"molecule": "CC[N+]1(C)CCCC(OC(=O)C(O)(c2ccccc2)c2ccccc2)C1", "note": "(stereo unspecified)", "activation": "1.37% (inactive)"},
      {"molecule": "CCCCCCCCP(=O)(O)O", "activation": "-0.484% (inactive)"},
      {"molecule": "O=C(O)c1cc(Cl)ccc1Cl", "activation": "-0.506% (inactive)"},
      {"molecule": "Cc1ccccc1", "Potency": "inactive"},
      {"molecule": "C[C@]12C=CC3=C4CCC(=O)C=C4CC[C@H]3[C@@H]1CC[C@@H]2O", "activation": "-2.59% (inactive)"},
      {"molecule": "Nc1ccccc1C(=O)OCCc1ccccc1", "Potency": "inactive"},
      {"molecule": "O=C(N[C@H]1CN2CCC1CC2)c1ccc2c(c1)OCCO2", "activation": "-0.0205% (inactive)"},
      {"molecule": "CC(C)CCON=O", "Potency": "inactive"},
      {"molecule": "N#CC1(N=NC2(C#N)CCCCC2)CCCCC1", "activation": "0.417% (inactive)"},
      {"molecule": "O=C(N/N=C/c1ccc([N+](=O)[O-])o1)c1cc([N+](=O)[O-])cc([N+](=O)[O-])c1O", "activation": "0.0164% (inactive)"},
      {"molecule": "CCCN(CCOc1c(Cl)cc(Cl)cc1Cl)C(=O)n1ccnc1", "Potency": "inactive"},
      {"molecule": "CC(Oc1cccc(Cl)c1)C(=O)O", "note": "(stereo unspecified)", "activation": "0.379% (inactive)"},
      {"molecule": "CC(Cl)C(=O)O", "note": "(stereo unspecified)", "activation": "-0.19% [at 95.2 µM] (inactive)"},
      {"molecule": "O=[N+]([O-])/C=C/c1ccccc1", "Potency": "inactive"},
      {"molecule": "C[N+](C)(C)CCOC(=O)C(O)(c1ccccc1)c1ccccc1", "activation": "1.33% (inactive)"},
      {"molecule": "C=CCc1ccc(OC(=O)Cc2ccccc2)c(OC)c1", "activation": "0.613% (inactive)"},
      {"molecule": "CCc1cnc(C2=NC(C)(C(C)C)C(=O)N2)c(C(=O)O)c1", "note": "(stereo unspecified)", "Potency": "inactive"},
      {"molecule": "FC(F)OC(F)(F)C(F)Cl", "note": "(stereo unspecified)", "Potency": "inactive"},
      {"molecule": "ClCc1ccccc1Cl", "activation": "0.42% [at 95.2 µM] (inactive)"},
      {"molecule": "OCCCl", "activation": "6.26% (inactive)"},
      {"molecule": "C=CCSSCC=C", "activation": "-0.833% (inactive)"},
      {"molecule": "COc1ccccc1N1CCNCC1", "activation": "-0.337% (inactive)"},
      {"molecule": "O=C(NCNC(=O)NC1C(=O)NC(=O)N1CO)NC1C(=O)NC(=O)N1CO", "note": "(stereo unspecified)", "Potency": "inactive"},
      {"molecule": "Clc1ccc(Cl)c(Cl)c1", "Potency": "inactive and 30.6 µM (active)"},
      {"molecule": "CC(=O)NNc1ccccc1", "activation": "-6.3% (inactive)"},
      {"molecule": "COc1ccc2c(c1OC)C(=O)O[C@H]2[C@@H]1c2cc3c(cc2CCN1C)OCO3", "activation": "0.114% (inactive)"},
      {"molecule": "CC(C)(C#N)C(C)(C)C#N", "activation": "1.63% [at 95.2 µM] (inactive)"},
      {"molecule": "Cc1ccc(N)c(C)c1", "Potency": "inactive"},
      {"molecule": "CCCC[P+](CC)(CCCC)CCCC", "note": "(tested in a mixture with another compound)", "activation": "0.516% [at 95.2 µM] (inactive)"},
      {"molecule": "C[N+]1(CCF)[C@@H]2CC[C@H]1CC(OC(=O)C(O)(c1ccccc1)c1ccccc1)C2", "note": "(stereo partly specified)", "activation": "-0.13% (inactive)"},
      {"molecule": "O=C(O)C(Cl)(Cl)Br", "activation": "-0.29% [at 95.2 µM] (inactive)"},
      {"molecule": "C[Si](Cn1cncn1)(c1ccc(F)cc1)c1ccc(F)cc1", "activation": "-11.2% [at 95.2 µM] (inactive)"}
    ]}
  ]
}
